In all, about 2,100 compounds went through this assay and about 210 (10%) were called active. About 53% were inconclusive and are not listed. Calls come from the whole dose curve; as a rule, active = well fitted inhibition curve with a large enough effect; inconclusive = small, poorly fitted or top-dose-only effect, or effect the other way; inactive = no such curve, though single readings can be large or run the other way. The list shows a part of the results. Entries that show only a call come without a potency.
Assay: IN Cell qHTS Assay for Inhibitors of the mTORC1 Signaling Pathway in MEF (Tsc2-/-, p53-/-) Cells: Sytravon; note: nearly all actives have a fitted effect of over 60% in size
Conditions: phospho-rpS6 immunofluorescence, 24 h; series mostly up to 38.3 µM
Summary of the method: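 Immunofluorescence of rpS6 phosphorylation (Ser235/236) in mouse embryonic fibroblasts lacking Tsc2 and p53, after 24 h compound exposure; Hoechst-normalized signal imaged, each well scored as % active cells relative to rapamycin (7.5 nM) and DMSO controls.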
Potency is the fitted concentration of half-maximal effect.

SMILES | Potency
CCc1ccc(NC(=O)C2CCC(CNS(=O)(=O)c3ccc4c(c3)CC(C)N4C(C)=O)CC2)cc1 (stereo not drawn) | inactive
Cc1ccc(NC(=O)C(Cc2c[nH]c3ccccc23)NC(=O)OC(C)(C)C)c(C)c1 (stereo not drawn) | inactive
Cc1cccc(Cc2c(C)nc3nc(SCC(=O)NCc4ccc(F)cc4)nn3c2C)c1 | inactive
Cc1ccc(C)c(CN2CCC(CNC(=O)Nc3ccc(Br)cc3F)CC2)c1 | 14.7 µM (active)
COc1ccc(OC)c(NC(=O)c2c(NCc3ccc(C)o3)sc3c2CCCCC3)c1 | inactive
Cc1nc2nncn2c(NCc2ccc(Cl)cc2)c1C | inactive
CCNS(=O)(=O)c1ccc(NC(=O)CSc2nc(-c3ccco3)cc(C(F)(F)F)n2)cc1 | 0.233 µM (active)
COc1ccc(CCNC(=O)C(C)n2nc(C)c3sc4ccccc4c3c2=O)c(OC)c1 (stereo not drawn) | 4.65 µM (active)
COc1ccc(NC(=O)CCc2nc3c(C)nn(-c4ccc(C)cc4)c3n(C)c2=O)cc1 | inactive
COc1ccccc1NC(=O)Cn1c(SCC(=O)Nc2ccc(F)cc2)nc2ccccc21 | inactive
COc1ccc(Nc2cc(C)nc3c(C)c(C)ccc23)cc1 | inactive
Cc1cn2c(=O)cc(COC(=O)c3ccc(NC(=O)COc4ccccc4C)cc3)nc2s1 | inactive
CCOC(=O)c1c(NC(=O)c2ccc(S(=O)(=O)N3CCCC(C)C3)cc2)sc2c1CCN(C(C)C)C2 (stereo not drawn) | inactive
COc1ccc(CCNC(=O)CCn2c(=O)c3ccccc3n(Cc3ccccc3C)c2=O)cc1OC | inactive
COc1ccc(-c2nc(SCC(=O)Nc3c(C)cc(C)cc3C)n[nH]2)cc1 | inactive
COc1ccc(CNCCC(c2ccc(C)cc2)c2ccco2)cc1 (stereo not drawn) | inactive
O=c1c2ccccc2n(Cc2c(F)cccc2Cl)c(=O)n1Cc1ccccc1 | inactive
CC1=C(C(=O)Nc2ccc(Cl)cc2)C(c2ccccc2)n2ncc(C(=O)Nc3ccccc3)c2N1 (stereo not drawn) | inactive
Cc1ccc(NC(=O)c2nc(S(=O)(=O)Cc3ccc(F)cc3)ncc2Cl)cc1C | 1.65 µM (active)
CC(C)N(C(=O)CSc1cn(CC(=O)N2CCCCCC2)c2ccccc12)C(C)C | inactive
COc1ccc(Cn2c(C(=O)O)c(CNC3CCCCCC3)c3ccc(OC)cc32)cc1 | inactive
CC(=O)c1ccc(N2CCN(S(=O)(=O)c3ccc(-c4coc(C)n4)cc3)CC2)cc1 | inactive
Cc1ccc(Nc2nc(Nc3ccc(C)c(C)c3)nc(N3CCOCC3)n2)cc1C | 0.656 µM (active)
c1ccc(CNc2ncnc3[nH]ncc23)cc1 | inactive
O=C(Nc1cc(Cl)cc(Cl)c1)c1ccc(F)c(S(=O)(=O)NC2CCCCC2)c1 | inactive

SMILES | Potency
COc1ccc(CCN2C(=O)c3[nH]nc(-c4ccccc4O)c3C2c2cccc(OC)c2)cc1 (stereo not drawn) | 20.7 µM (active)
CCOC(=O)c1c(C)[nH]c(CCC(=O)NCCCN2CCN(c3cc(C)ccc3C)CC2)c1C | 11.7 µM (active)
CCCn1c(=O)sc2cc(NC(=O)c3ccc(OC)c(Br)c3)ccc21 | inactive
COc1ccc(NC(=O)CCCN2C(=O)CCn3nc(-c4cn(C)c5ccccc45)cc32)cc1 | inactive
COc1ccc(C2=CC(c3ccc(F)cc3)n3ncc(C(=O)Nc4ccc(C)cc4)c3N2)cc1 (stereo not drawn) | inactive
COc1cc2nc(Nc3ccc(C)c(C)c3)nc(N)c2cc1OC | 4.14 µM (active)
CCOC(=O)c1cc(S(=O)(=O)NCc2ccc(OC)cc2)[nH]n1 | inactive
COc1ccc(N2CC(c3nc(-c4cc(OC)c(OC)c(OC)c4)no3)CC2=O)cc1Cl (stereo not drawn) | inactive
Cc1c2cnn(CC(=O)NCc3ccccc3)c(=O)c2c(C)n1Cc1cccc(Cl)c1 | inactive
CC1CCCCN1S(=O)(=O)c1cc2c(=O)nc3ccccn3c2cc1Cl (stereo not drawn) | inactive
CCOc1ccc(S(=O)(=O)Nc2cc(Cl)ccc2OC)c2cccnc12 | inactive
CCN(CC)c1cc(C)c2cc(NC(=O)c3ccccc3Cl)ccc2n1 | inactive
Cc1cccc(-c2noc(CNC(=O)c3ccc(C)cc3C)n2)c1 | inactive
O=c1[nH]c(SCc2ccc(Br)cc2)nc2c1CCCC2 | inactive
CCOc1ccc(-n2nc3ccc(NC(=O)c4ccc(-c5cccc(Cl)c5)o4)cc3n2)cc1 | 13.1 µM (active)
COc1ccc(OC)c2sc(N(CCCN(C)C)C(=O)c3ccco3)nc12 | 14.7 µM (active)
O=C1Nc2ccccc2Oc2cc(Oc3ccccc3)ccc21 | inactive
O=C(c1cc(-c2cccc(Cl)c2)on1)N1CCN(c2ccccc2)CC1 | inactive
Cc1ccccc1NC(=O)Cn1c(=O)n(CCCCCC(=O)NCc2ccc3c(c2)OCO3)c(=O)c2sccc21 | inactive
Cc1ccc(S(=O)(=O)Nc2cccc(-c3ccc(N4CCC(C)CC4)nn3)c2)s1 | inactive
CCOc1ccc(CN2C(=O)c3ccccc3Sc3ccc(C(=O)O)cc32)cc1 | inactive
CCc1ccc(C(=O)c2cnc3ccc(F)cc3c2S(=O)(=O)c2ccccc2)cc1 | 4.65 µM (active)
Cc1ccc(S(=O)(=O)Cc2ccc(C(=O)N3CCN(c4cccc(C)c4C)CC3)o2)cc1 | inactive
CCc1ccccc1-n1c(SCC(=O)Nc2ccc(C)cc2)nc2n[nH]c(C)c2c1=N | inactive
CCC(=O)N1CCc2cc(Br)cc(S(=O)(=O)N3CCCC(C(=O)Nc4ccc(CC)cc4)C3)c21 (stereo not drawn) | inactive

SMILES | Potency
Cc1ccc(NC(=O)c2c(C)oc3ccc(O)c(CN4CCCCCC4)c23)c(C)c1 | inactive
COc1ccc(-n2nnc(-c3nsc(NC(=O)c4ccc(C)c(C)c4)n3)c2C)cc1Cl | inactive
CCc1cccc(NC(=O)Cn2c(=O)n(CCC(=O)NCc3ccccc3Cl)c(=O)c3sccc32)c1 | inactive
Cc1ccc(C)c(NC(=O)c2nc(S(=O)(=O)Cc3ccc(F)cc3)ncc2Cl)c1 | 3.29 µM (active)
Cc1ccccc1OCc1cc(=O)n2c(-c3ccccc3)csc2n1 | inactive
O=C(NCCCN1CCN(c2ccccc2F)CC1)c1nnc(Cc2ccc(Cl)cc2Cl)o1 | inactive
CCOc1ccccc1CNC(=O)CCc1cn(C)c2ccccc12 | inactive
Cc1ccc(OCC(=O)NCC2(N3CCN(C)CC3)CCCCC2)cc1C | inactive
CCN(CC)CCCNC(=O)c1ccc(-c2nc(CN3CCc4ccccc43)c(C)o2)cc1 | 13.1 µM (active)
Cc1ccc(NC(=O)c2ccc(F)c(S(=O)(=O)NCCc3ccccc3)c2)cc1F | inactive
Cc1cccc(OCC(=O)N(Cc2ccc(C(C)(C)C)cc2)Cc2ccco2)c1 | inactive
CCC(=O)Nc1cc(-c2nc3cc(C)cc(C)c3o2)ccc1C | inactive
CCC1CN(C(=O)NCc2ccccc2)c2cc(C)ccc2O1 (stereo not drawn) | inactive
COc1cccc(NC(=O)C2CCC(CNS(=O)(=O)c3csc(C(N)=O)c3)CC2)c1 (stereo not drawn) | inactive
Cc1ccc(NC(=O)c2cc(S(=O)(=O)N3CCCCCC3)ccc2F)cc1F | inactive
COc1ccc(CNc2oc(/C=C/c3cccc(OC)c3)nc2C#N)cc1 | inactive
COc1ccccc1NC(=O)C1=C(C)Nc2nc(-c3ccco3)nn2C1c1cccc(C)c1 (stereo not drawn) | inactive
COc1cc(Cl)c(C)cc1Nc1c2c(nc3ccccc13)CCC2 | inactive
Cc1nn(-c2ccc(N3CCOCC3)nn2)c(C)c1CCC(=O)NCc1ccccc1F | inactive
COc1ccccc1CCNC(=O)C(=O)NCC(c1cccnc1)N1CCN(c2ccccc2)CC1 (stereo not drawn) | inactive
O=C(CCCn1c(=O)c2ccccc2n(Cc2cccc(Cl)c2)c1=O)NCCc1ccc(Cl)cc1 | inactive
Cc1cc(C)c(NC(=O)Cn2cc(S(=O)(=O)Cc3ccccc3F)c3ccccc32)c(C)c1 | inactive
COc1ccc(-n2ncc3c(NCCCOC(C)C)ncnc32)cc1 | inactive
COc1ccc(NC(=O)c2c(C)oc3ccc(O)c(CN4CCCC(C)C4)c23)cc1 (stereo not drawn) | inactive
CCOC(=O)c1sc2ccccc2c1S(=O)(=O)Nc1ccc(CC)cc1 | inactive

SMILES | Potency
CCOC(=O)c1c(NC(=O)c2ccc(S(=O)(=O)N3CCC(C)CC3)cc2)sc2c1CCN(CC)C2 | inactive
O=C(Cn1cc(SCc2cccc(C(F)(F)F)c2)c2ccccc21)N1CCCCCC1 | inactive
O=C1C(Nc2ccccc2)=CC(c2ccc(Br)cc2)N1c1ccccc1 (stereo not drawn) | inactive
COc1cc(C(=O)CC2(O)C(=O)N(Cc3ccccc3Cl)c3ccccc32)cc(OC)c1OC (stereo not drawn) | 0.147 µM (active)
CC(C)(C)c1ccc(NC(=O)CSc2nnc3scc(-c4ccccc4)n23)cc1 | inactive
CC(=O)N1CCc2cc(CNS(=O)(=O)c3cccs3)ccc21 | inactive
COc1ccc(C2C(=O)N(C3CCCCCC3)CC(=O)N2CCc2ccccc2)cc1 (stereo not drawn) | inactive
O=S(=O)(c1ccccc1)n1nc(-c2ccc(Cl)cc2)nc1NCc1ccc(F)cc1 | inactive
COC(=O)c1scc(-c2ccc(C)cc2)c1S(=O)(=O)Nc1cc(Cl)ccc1C | inactive
CCOc1ccc(NC(=O)Cn2c(=O)n(CCCCCC(=O)NCc3ccccc3)c(=O)c3sccc32)cc1 | inactive
CCCc1nn2c(=O)cc(COC(=O)c3cccc(NC(=O)c4ccc(OCC)cc4)c3)nc2s1 | inactive
COc1ccc(NC(=O)c2c(C)oc3ccc(O)c(CN4CCC(C)CC4)c23)cc1Cl | 13.1 µM (active)
CCC1=Nc2cc(C(=O)NCc3ccccc3Cl)ccc2Sc2ccc(C)cc21 | inactive
COc1ccc(CCNC(=O)c2nn(C)c3c2CSc2ccccc2-3)cc1OC | inactive
CC(C(=O)NCc1cccc(Br)c1)n1ncn2cccc2c1=O (stereo not drawn) | 1.47 µM (active)
CC1C(=O)N2CCCc3cc(S(=O)(=O)Nc4ccc(Br)cc4F)cc1c32 (stereo not drawn) | 14.7 µM (active)
COc1ccc(OC)c(NC(=O)c2c(NCc3ccc(OC)c(OC)c3)sc3c2CCC(C)C3)c1 (stereo not drawn) | inactive
COc1ccc(OC)c(NC(=O)c2nc(S(=O)(=O)Cc3ccc(F)cc3)ncc2Cl)c1 | 2.33 µM (active)
COc1ccc2c(c1)c(=O)c(C(=O)c1ccc(C)cc1)cn2Cc1ccccc1F | inactive
CCN(CC)CCn1c(=N)n(CCOc2ccccc2Cl)c2ccccc21 | 3.69 µM (active)
COc1ccc(-c2nc3cc(NC(=O)Cc4ccc(Cl)cc4)ccc3o2)cc1OC | 3.29 µM (active)
CCCN(CCC)CCCNC(=O)c1cc2c(-c3ccc(Cl)cc3)nn(C)c2s1 | 2.61 µM (active)
CCCCOc1cccc(NC(=O)c2cccc(C(=O)Nc3cccc(OCCCC)c3)c2)c1 | 11.7 µM (active)

From PubChem BioAssay AID504465 (National Center for Advancing Translational Sciences (NCATS), 2011)
